Test systems include NCI-H23 lung; NCI-H226 lung; NCI-H322M lung; HOP-62 NSCLC; NCI-H460 lung; HOP-92 NSCLC; NCI-H522 lung; A549/ATCC NSCLC; 786-0 renal; COLO 205 colon; DU-145 prostate; K-562 leukemia; MALME-3M melanoma; MDA-MB-231 breast; RXF 393 renal; SF-268 CNS; SF-295 CNS; SF-539 CNS; UACC-257 melanoma; M14 melanoma.
Common to all, as to assay: NCI-60 one-dose screen, 48 h (100 = growth as untreated, 0 = no growth, -100 = all killed)
Details in all cases: 10 µM unless noted

Compounds without any hit were thinned out: in the full panel of roughly 83,000, 20% have a hit.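 Results are percent growth after 48 hours of single-concentration exposure. 100 means growth as in untreated cells, lower positive values show inhibition; negative values down to -100 show cell death.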 Values without a mark were called inactive. The source made the active and inactive calls. The calls were made as follows: active = growth percent below 10; inactive = the rest.

`O=C(O)c1ccc(Nc2ncc3c(n2)-c2ccc(Cl)cc2C(c2c(F)cccc2F)=NC3)cc1`: the growth with NCI-H23 lung was 64.9%; in the assay with NCI-H226 lung, 51.7%; with NCI-H322M lung, 89%; with HOP-62 NSCLC, 37.7%; in the assay with NCI-H460 lung, 39.5%; with HOP-92 NSCLC it was 54.4%. In addition, the growth in the assay on NCI-H522 lung was 29.9%; with A549/ATCC NSCLC it was 30%; in the assay with 786-0 renal, 63%; in the assay on COLO 205 colon, 2.8% (active); in the assay on DU-145 prostate, 72.1%; in the assay on K-562 leukemia, 23.3%. Besides, the growth is 76.5% with MALME-3M melanoma; 51.7% in the assay with MDA-MB-231 breast; 43.8% with RXF 393 renal; 52.6% in the assay on SF-268 CNS; 39.3% in the assay with SF-295 CNS; 59.4% in the assay on SF-539 CNS. Besides, the growth with UACC-257 melanoma was 46.4%; with M14 melanoma, 57.5%.

As for `CO[C@H](C(=O)N[C@@H](CCCCNC(=O)OCc1ccccc1)C(=O)OC(C)(C)C)[C@@H]1Cc2cc3cc(OC4CC(OC5CC(O)C(O)C(C)O5)C(O)C(C)O4)c(C)c(O)c3c(O)c2C(=O)[C@H]1OC1CC(OC2CC(OC3CC(C)(O)C(O)C(C)O3)C(O)C(C)O2)C(O)C(C)O1` (stereo not given in full), the growth in the assay on NCI-H23 lung is -42.6% (active); in the assay on NCI-H226 lung it was -75.5% (active); in the assay with NCI-H322M lung it was 20.2%; in the assay with HOP-62 NSCLC it was -15% (active); with NCI-H460 lung it was -17.6% (active); in the assay on HOP-92 NSCLC it was -82.6% (active). Further, the growth with NCI-H522 lung is -16% (active); in the assay on A549/ATCC NSCLC, -25.7% (active); in the assay on 786-0 renal it was -89.8% (active); with COLO 205 colon, -20.7% (active); in the assay on DU-145 prostate, 26.5%; in the assay with K-562 leukemia, 5.35% (active). Besides, the growth was -69.4% (active) in the assay with MALME-3M melanoma; -71.8% (active) with MDA-MB-231 breast; -85.9% (active) in the assay on RXF 393 renal; -61.5% (active) with SF-268 CNS; -89.5% (active) in the assay on SF-295 CNS; -32% (active) in the assay on SF-539 CNS. For the same molecule, the growth in the assay with UACC-257 melanoma is -5.47% (active); in the assay with M14 melanoma it was -69.8% (active).

Consider `CNC(=O)c1cc(Oc2ccc(NC(=O)Nc3ccc(Cl)c(C(F)(F)F)c3)c(F)c2)ccn1`, for which the growth in the assay with NCI-H23 lung is -25.8% (active); in the assay on NCI-H226 lung it was -16.8% (active); with NCI-H322M lung it was -13.4% (active); in the assay with HOP-62 NSCLC it was -48.1% (active); in the assay with NCI-H460 lung, -35.4% (active); with HOP-92 NSCLC it was -20.1% (active). For the same molecule, the growth in the assay on NCI-H522 lung is -69.3% (active); in the assay on A549/ATCC NSCLC, -2.14% (active); in the assay with 786-0 renal, 3.58% (active); in the assay on COLO 205 colon it was -59% (active); with DU-145 prostate it was 14.9%; in the assay on K-562 leukemia, -3.75% (active). Moreover, the growth with MALME-3M melanoma was -36.3% (active); in the assay with MDA-MB-231 breast, -57.2% (active); in the assay on RXF 393 renal it was -31.3% (active); in the assay on SF-268 CNS, -30.6% (active); in the assay on SF-295 CNS, -47.4% (active); in the assay on SF-539 CNS, -71.7% (active). In addition, the growth was -50.3% (active) in the assay on UACC-257 melanoma and -28.1% (active) in the assay with M14 melanoma.

On to `Cc1cc(C(=O)NOCCO)c(Nc2ccc(I)cc2F)n(C)c1=O`, for which the growth in the assay on NCI-H23 lung was 25.9%; with NCI-H226 lung it was 71.2%; in the assay on NCI-H322M lung, 19.8%; with HOP-62 NSCLC, 38.9%; in the assay on NCI-H460 lung, 66.6%; in the assay with HOP-92 NSCLC it was -21.5% (active). Also, the growth in the assay on NCI-H522 lung is 55%; in the assay on A549/ATCC NSCLC, 32.8%; in the assay with 786-0 renal it was 71.3%; in the assay on COLO 205 colon it was 4.04% (active); in the assay on DU-145 prostate, 69.8%; in the assay with K-562 leukemia, 34.2%. Moreover, the growth in the assay with MALME-3M melanoma was -4.71% (active); in the assay with MDA-MB-231 breast, 40.7%; in the assay on RXF 393 renal it was 27.3%; in the assay on SF-268 CNS, 78.9%; in the assay with SF-295 CNS, 84%; in the assay with SF-539 CNS, 60.8%. Besides, the growth in the assay on UACC-257 melanoma is -19.6% (active); in the assay with M14 melanoma, 7.71% (active).

In the case of `CN(C)C/C=C/C(=O)Nc1cc2c(Nc3ccc(F)c(Cl)c3)ncnc2cc1O[C@H]1CCOC1`, the growth in the assay on NCI-H23 lung is -11.7% (active); in the assay with NCI-H226 lung, -7.37% (active); with NCI-H322M lung it was -16.4% (active); in the assay on HOP-62 NSCLC, -10.8% (active); in the assay on NCI-H460 lung, 4.3% (active); in the assay on HOP-92 NSCLC, -11.5% (active). Also, the growth was -55.6% (active) in the assay with NCI-H522 lung; 3.14% (active) with A549/ATCC NSCLC; 8.66% (active) with 786-0 renal; -65.1% (active) with COLO 205 colon; -7.97% (active) in the assay on DU-145 prostate; 0.783% (active) in the assay with K-562 leukemia. Further, the growth in the assay on MALME-3M melanoma was -75.1% (active); in the assay with MDA-MB-231 breast it was -13.7% (active); in the assay with RXF 393 renal, -22% (active); with SF-268 CNS, 6.2% (active); in the assay with SF-295 CNS it was 29.8%; with SF-539 CNS, -84.6% (active). Also, the growth in the assay on UACC-257 melanoma was -70.7% (active); in the assay with M14 melanoma, -82.8% (active).

Take `CC1=CC2c3oc(-c4ccccc4)c(C(=O)c4ccccc4)c3CNC2C=C1` (stereo not given): the growth with NCI-H23 lung was 95%; in the assay on NCI-H226 lung, 83.8%; in the assay with NCI-H322M lung, 94.6%; with HOP-62 NSCLC it was 74.5%; in the assay with NCI-H460 lung it was 100%; in the assay on HOP-92 NSCLC, 97.5%. The growth in the assay on NCI-H522 lung is 57.7%; with A549/ATCC NSCLC, 74.2%; with 786-0 renal, 111%; with COLO 205 colon, 109%; with DU-145 prostate it was 112%; in the assay on K-562 leukemia, 95.8%. In addition, the growth was 98.8% in the assay with MALME-3M melanoma; 88.4% in the assay with MDA-MB-231 breast; 94.2% with RXF 393 renal; 97.9% in the assay with SF-268 CNS; 95.9% with SF-295 CNS; 109% in the assay on SF-539 CNS. Moreover, the growth was 70.6% with UACC-257 melanoma and 96.1% in the assay on M14 melanoma.

In the case of `O=C(NOCCO)c1cc(CN2OCCCC2=O)c(F)c(F)c1Nc1ccc(I)cc1F`, the growth was 22.7% in the assay with NCI-H23 lung; 50.9% in the assay on NCI-H226 lung; 15.4% in the assay with NCI-H322M lung; 36.8% in the assay with HOP-62 NSCLC; 59.4% with NCI-H460 lung; -20% (active) with HOP-92 NSCLC. Besides, the growth is 45.8% in the assay on NCI-H522 lung; 28.9% with A549/ATCC NSCLC; 64.6% with 786-0 renal; 5.72% (active) in the assay on COLO 205 colon; 56.7% with DU-145 prostate; 31.2% in the assay on K-562 leukemia. Also, the growth in the assay with MALME-3M melanoma was -2.48% (active); with MDA-MB-231 breast it was 32.2%; in the assay on RXF 393 renal, 24.9%; in the assay with SF-268 CNS, 67.5%; in the assay with SF-295 CNS it was 71.6%; in the assay with SF-539 CNS, 55.4%. Further, the growth in the assay with UACC-257 melanoma was -13.2% (active); in the assay with M14 melanoma, 9.12% (active).

In the case of `Cn1cnc2c(F)c(Nc3ccc(Br)cc3Cl)c(C(=O)NOCCO)cc21`, the growth with NCI-H23 lung was 25.7%; with NCI-H226 lung, 55.3%; with NCI-H322M lung, 11.2%; in the assay on HOP-62 NSCLC it was 28.6%; with NCI-H460 lung, 60.2%; in the assay on HOP-92 NSCLC, -0.548% (active). The growth was 44.4% in the assay with NCI-H522 lung; 35.8% with A549/ATCC NSCLC; 71.1% in the assay with 786-0 renal; -3.79% (active) in the assay with COLO 205 colon; 69.6% with DU-145 prostate; 47.2% in the assay with K-562 leukemia. Further, the growth was -16.2% (active) in the assay with MALME-3M melanoma; 24.7% in the assay with MDA-MB-231 breast; 14.7% in the assay on RXF 393 renal; 77.2% with SF-268 CNS; 82.8% with SF-295 CNS; 69% in the assay with SF-539 CNS. Also, the growth is -21.2% (active) in the assay on UACC-257 melanoma and 6.05% (active) in the assay with M14 melanoma.
